Screens as filed in PubChem BioAssay.
Shown are actives, neighbours in structure and some others; about 6.1% of the full set was active somewhere.
HepG2 viability: counter-screen for TGF-b inhibitors: cytotoxicity in HepG2 cells; HepG2 CAGA-GFP viability, ATP luminescence, 18 h; Potency, µM (top dose mostly 46.1 µM), inactives show top-dose activity change, negative = cytotoxicity, usual class: cytotoxic; 0.76% of 410,000 active
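HepG2 CAGA-GFP cells (1000/well, DMEM with 1% FBS) received compound, then TGF-beta at 500 pg/mL final, and were incubated 18 hours at 37 degrees C. Viability was read by CellTiter-Glo luminescence. Media-only wells were set as complete cell-killing and DMSO as no toxicity.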
ATXN2 expr inh: ATXN2 expression inhibition; AID 1745845; 0.72% of 360,000 active; Potency, µM (doses to about 57 µM), inactives show at the top dose activity change, negative = inhibition, usual class: inhibitors; HEK-293 ATXN2-luciferase reporter, luminescence, 24 h; note: % is set by controls: 0 for no effect and ±100 for the full control effect; nearly all actives have a fitted effect of over 55% in size
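qHTS (up to 57 uM final) was run with 24 h compound exposure of reporter cells at 37 °C. Each well was multiplexed: SteadyGlo luminescence measured ATXN2-luciferase expression after a fluorogenic Gly-Phe-AFC viability readout (25 uM final).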
TGFb SMAD3 inh: blocks TGF-b signaling; HepG2 CAGA-GFP TGF-b/SMAD3 reporter, GFP fluorescence, 18 h; TGF-beta stimulated, 500 pg/mL final; Potency, µM (titrated, usually from 46.1 µM), without a hit: at the top dose activity, negative = inhibition, actives largely listed as inhibitors; 1.2% of 410,000 active; note: % is set by controls: 0 for no effect and ±100 for the full control effect; nearly all actives have a fitted effect of over 65% in size
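TGF-beta reporter screen: HEPG2 CAGA-GFP, 1% FBS, 500 pg/mL TGF-beta final, 18 h; per-cell GFP summed per well; curves fitted and categorized by class.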
RORgamma inh: blocks mouse ROR gamma transcriptional activity. P51450. Drosophila S2 Gal4-RORgamma UAS-luciferase reporter, 20 h. Potency, µM (doses to about 53.6 µM), without a hit: at the highest dose activity change, negative = inhibition, actives largely listed as inhibitors. 5.4% of 310,000 active. AID 2551; note: % is set by controls: 0 for no effect and ±100 for the full control effect; nearly all actives have a fitted effect of over 60% in size
Target sequence (P51450 whole entry, looked up, the tested form may be a part): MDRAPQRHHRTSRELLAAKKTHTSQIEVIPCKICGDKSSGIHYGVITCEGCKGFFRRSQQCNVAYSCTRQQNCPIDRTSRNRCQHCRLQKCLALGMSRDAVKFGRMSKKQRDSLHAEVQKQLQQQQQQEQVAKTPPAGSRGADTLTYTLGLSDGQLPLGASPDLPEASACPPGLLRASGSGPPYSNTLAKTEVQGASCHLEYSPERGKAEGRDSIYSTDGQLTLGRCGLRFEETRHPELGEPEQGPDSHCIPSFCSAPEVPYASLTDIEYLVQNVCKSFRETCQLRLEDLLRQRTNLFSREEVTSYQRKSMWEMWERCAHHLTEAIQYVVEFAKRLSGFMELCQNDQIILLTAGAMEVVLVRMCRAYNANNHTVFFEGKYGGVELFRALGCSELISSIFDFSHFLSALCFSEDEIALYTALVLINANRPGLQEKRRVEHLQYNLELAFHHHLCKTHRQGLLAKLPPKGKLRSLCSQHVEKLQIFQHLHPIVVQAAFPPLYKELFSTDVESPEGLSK
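ROR gamma transcriptional activity was tracked as Gal4-UAS luciferase output in stably transfected Drosophila Schneider cells, with compound added 1 hr before 700 uM copper sulfate induction and a 20 hr ambient-temperature incubation.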
VP16 counter: Gal4-VP16 reporter inhibition counter-screen; Drosophila S2 Gal4-VP16 UAS-luciferase, luminescence, 20 h; AID 2546; Potency, µM (highest dose often 53.6 µM), for inactives: at the top dose activity, negative = inhibition, hits mostly inhibitors; 3.5% of 310,000 active;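 note: Gal4-VP16 expression switched on by copper sulfate through the metallothionein promoter; % is set by controls: 0 for no effect and ±100 for the full control effect; nearly all actives have a fitted effect of over 50% in size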
S2 tox: cell viability loss in ATXN counter-screen | S2 cells (HEK-293 line with an ATXN2-luciferase reporter) viability, CellTiter-Fluor protease fluorescence, 24 h | Potency, µM (titrated, usually from 56.7 µM), hits mostly cytotoxic | 0.49% of 400,000 active; note: nearly all actives have a fitted effect of over 40% in size
An asterisk follows results filed as active; i = inactive; ? = inconclusive; / = not tested or not shown; [ ] = another dose, or the depositor's remark. Calls come from the whole dose curve; as a rule, active = well fitted curve in the direction sought with a large enough effect; inconclusive = small, poorly fitted or top-dose-only effect, or another doubt; inactive = no such curve, though single readings can be large; an effect the other way counts as inactive or inconclusive. Potency is the fitted concentration of half-maximal effect.

SMILES | HepG2 viability | ATXN2 expr inh | TGFb SMAD3 inh | RORgamma inh | VP16 counter | S2 tox
COc1cc(C(=O)Oc2c(CN3CCOCC3)cc(Cl)c3cccnc23)cc(OC)c1OC | -87.5% | 1.58µM* | 3.98µM* | 4.47µM* | 2.51µM* | 1.58µM*
Cc1cccc(-n2ncc3c(N(C)C4CCCCC4)ncnc32)c1 | -16.0% | ? | 2.6% | ? | 0.891µM* | i
CC(Nc1nc(-c2ccc(F)cc2)cs1)c1nc2cc(C(F)(F)F)ccc2n1CCCO (stereo not given) | -30.1% | ? | ? | / | / | /
CCCCc1ccc(-c2ccc(Br)cc2)nc1 | -32.0% | 74.4% | -5.9% | -11.8% | -15.3% | i
COc1ccc(NC(=O)CSc2nnc(-c3ccc(OC)cc3)s2)cc1 | -53.7% | 13.2% | 1.7% | / | / | i
CCOC(=S)SCC(=O)Nc1nccs1 | -31.3% | -14.4% | -33.5% | -13.7% | ? | ?
COc1cccc(-c2nnc(Nc3nc4c(F)cccc4s3)o2)c1 | -34.9% | -27.7% | ? | ? | 3.55µM* | i
COc1cc2c(NC3CCN(C)CC3)nc(N3CCCN(C)CC3)nc2cc1OCCCC(C)C | 3.55µM* | / | 2.82µM* | / | / | /
Cc1ccc(NC(=O)Cn2ccn(Cc3ccc(Cl)cc3)c(=O)c2=O)cc1C | -12.5% | / | -10.2% | / | / | /
S=c1[nH]nc(-c2ccccn2)n1/N=C/c1ccc(-c2ccccc2Br)o1 | -31.7% | 114.4% | 1.2% | 10µM* | 0.0% | i
FC(F)(F)c1ccccc1-n1c(CN2CCCCC2)n[nH]c1=S | 25.0% | 5.6% | 0.0% | 11.2µM* | -25.8% | i
COc1ccc(C(=O)/C(=C\c2ccco2)N2C=CC=CC2=C(C#N)C#N)cc1 | -50.0% | 14.1µM* | 3.55µM* | 3.98µM* | 3.55µM* | /
S=C(NCC1(c2ccccc2)CCCC1)Nc1ccccc1 | -27.8% | ? | -23.5% | 1.58µM* | 6.31µM* | i
CC(C)N1C(=O)S/C(=C/c2ccc(Sc3nc4ccccc4[nH]3)o2)C1=O | -18.7% | ? | 20µM* | ? | ? | i
O=C(NNC(=S)NC1CCCCC1)c1sc2ccccc2c1Cl | -50.0% | 6.6% | ? | 2.82µM* | 12.6µM* | i
CC(=O)Oc1cc2c(cc1Cl)C(c1cccs1)CC1(CC(C)(C)NC(=S)N1)O2 (stereo not given) | 3.2% | -21.4%[11.3 µM] | -4.6% | 10µM* | ? | i
CN(C)S(=O)(=O)c1ccc(NC(=S)NC(=O)c2ccc(Br)o2)cc1 | / | / | / | 11.2µM* | ? | /
CC(C)=CCC/C(C)=C/CO/N=C1/C[C@@H](O)[C@@H](O)[C@@H]2[C@@H]3C(=O)N(c4cccc(Oc5ccccc5)c4)C(=O)[C@H]3CC[C@@H]12 | / | / | / | 22.4%[10 µM] | -3.3%[10 µM] | /
Cc1ccc(Cl)c2sc(N3CCN(C(=O)c4ccco4)CC3)nc12 | -16.7% | -22.3% | ? | / | / | i
N/C(Cc1ccc(Cl)cc1Cl)=N\OC(=O)Cc1ccccc1 | -16.0% | 1.9% | -15.8% | -36.3% | ? | i
CN(C)NC(=S)Nc1ccc(S(=O)(=O)N2CCCCC2)cc1 | 0.1% | -30.4% | 8.6% | 2.82µM* | 5.62µM* | i
CC(C)(C)C(=O)NC(=S)Nc1ccccc1F | -23.8% | 29.5% | -23.5% | 12.6µM* | ? | i
O=C(Nc1cc(S(=O)(=O)N2CCOCC2)ccc1O)c1ccc(NS(=O)(=O)c2ccc(Cl)s2)cc1 | 1.8% | 5.6% | -4.6% | 32.8% | -15.7% | i
CC(NC(=O)Nc1nnc(C(F)(F)F)s1)(C(F)(F)F)C(F)(F)F | -43.4% | ? | ? | 5.01µM* | 5.62µM* | ?
Cc1[nH]n(-c2ccccc2)c(=O)c1N=Nc1cccc(C(=O)O)c1 | -3.4% | ? | 15.3% | ? | 2.82µM* | i
SMILES | HepG2 viability | ATXN2 expr inh | TGFb SMAD3 inh | RORgamma inh | VP16 counter | S2 tox
COc1cccc(C(=O)/C=C/Nc2ccc(S(=O)(=O)Nc3cccc(C(C)=O)c3)cc2)c1 | 0.1% | ? | -29.7% | 15.4% | 10µM* | ?
O=C(NCCO)c1cn(C2CCCN(Cc3cccc(C(F)(F)F)c3)C2)nn1 (stereo not given) | / | / | / | / | / | i
O=c1c2cc(Cl)ccc2[nH]c(=S)n1Cc1ccco1 | -5.3% | -7.7% | 24.7% | 2.24µM* | 5.62µM* | i
Fc1ccc(-c2n[nH]c(=S)c3ccccc23)cc1 | -5.4% | -36.9% | 3.7% | 7.08µM* | 15.8µM* | ?
FC(F)(F)c1ccccc1NC(=S)N1CCN(c2ncccn2)CC1 | -3.0% | -25.6% | ? | 12.6µM* | -10.3% | ?
O=C(Nc1nc2c(s1)COc1ccccc1-2)c1cccs1 | -36.6% | -2.6% | ? | ? | 5.1% | i
COc1ccc(COC(=O)N/N=C2/C[C@@H](O)[C@@H](O)[C@@H]3[C@@H]4C(=O)N(C(C)(C)C)C(=O)[C@H]4CC[C@@H]23)cc1 | / | / | / | 10.1%[10 µM] | -8.5%[10 µM] | /
CC(=O)N1c2ccc(S(=O)(=O)NCC3CCC(C(=O)Nc4cc(C)ccn4)CC3)cc2CC1C (stereo not given) | -12.5% | ? | ? | ? | 7.08µM* | i
COc1ccc(Nc2nc(N3CCCC3)c3ccccc3n2)cc1 | -83.2% | 28.2µM* | ? | ? | ? | ?
Cc1ccc(S(=O)(=O)NCC(=O)N(CC(=O)NCc2ccco2)Cc2ccccc2)cc1 | 15.8µM* | -3.6% | 2.2% | 27.1% | 17.0% | i
CCN1CCC(O)(C#Cc2ccccc2)CC1 | 0.7% | 8.9% | 11.4% | 22.0% | 1.0% | i
C#CCOCCOCCOCCNc1nc(N2CCN(C(=O)CCCCCCCCCCNC(=O)Cn3cc(CCCCCN)nn3)CC2)nc(N2CCN(C(=O)CCCCCCCCCCNC(=O)[C@H]([C@@H](C)CC)n3cc(CCCCCN)nn3)CC2)n1 | -115.5% | ? | ? | / | / | 22.4µM*
O=C(Cc1ccc([N+](=O)[O-])cc1)N1CCCCCC1 | -22.4% | -21.6% | -7.0% | 4.5% | -0.8% | i
COc1cccc(C(=O)/C=C/Nc2cccc(O)c2)c1 | -35.4% | -23.5% | -4.3% | 7.94µM* | 1.26µM* | i
Cc1ccc(Cl)cc1NC(=S)Nn1cnnc1 | 13.3% | 6.4% | 1.3% | 12.6µM* | ? | i
COc1ccc(/C=C/C(=O)Nc2ccc3nc4n(c(=O)c3c2)CCCC4)cc1OC | -2.2% | -0.2% | 8.9% | -18.1% | -0.7% | i
CCOC(=O)c1c(CN2CCCCC2)n(C)c2cc(Br)c(O)cc12 | -20.8% | -23.8% | -7.4% | 4.6% | -13.2% | i
FC(F)(F)c1cnc(NNC(=S)Nc2ccc(Cl)cc2)c(Cl)c1 | -61.6% | ? | 2.82µM* | 5.62µM* | 7.94µM* | ?
Cc1ccc(C)c(N2CCN(C(=S)Nc3ccc4nc(N5CCOCC5)cc(C)c4c3)CC2)c1 | 2.7% | -21.7%[11.3 µM] | -17.7% | 5.62µM* | ? | i
COc1ccc(S(=O)(=O)NCc2ccc3c(c2)CCN3C(=O)c2ccc(C)cc2)cc1Cl | -27.7% | / | -8.8% | / | / | /
COc1cccc(Cn2c(=S)[nH]c3ccc(N4CCOCC4)cc3c2=O)c1 | -12.0% | 4.8% | 16.4% | 2.82µM* | 6.31µM* | i
CCOc1ccc(NC(=O)CSc2ncc3c(n2)-c2ccccc2N(Cc2ccccc2C)S3(=O)=O)cc1 | 7.0% | 5.4% | 18.9% | / | / | i
Cc1cc(/C=C2\SC(=Nc3ccccc3)NC2=O)c(C)n1-c1ccc(S(N)(=O)=O)cc1 | -51.5% | ? | 12.6µM* | ? | -2.4% | i
COc1ccc(NC(=S)NCc2ccccc2Cl)c(OC)c1 | -15.5% | 2.1% | -1.5% | 12.6µM* | 7.08µM* | i
